# Measured values reported in PubChem BioAssay (NCATS).
# Records with an inconclusive call do not appear. A call without a number means that no potency is given here. Activity calls are given as the source filed them. Calls follow the shape of the dose curve; as a rule, active = well fitted cell-killing curve with a large enough effect; inconclusive = small, poorly fitted or top-dose-only effect; inactive = no such curve, though single readings can be large or run the other way.
# Assay: qHTS of pediatric cancer cell lines to identify multiple opportunities for drug repurposing: Primary screen for SJ-GBM2 cells (AID 1347091)
# Conditions: SJ-GBM2 viability, CellTiter-Glo luminescence, 48 h; series mostly up to 46 µM
# Summary of the method: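 Cell viability, CellTiter-Glo luminescence; 500-1,000 cells/well, 8- or 11-point titration, 48 h compound exposure at 37 degrees C, 5% CO2. Controls: DMSO neutral, bortezomib 2.3 µM final as positive.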
# Potency is read from the fitted curve at half-maximal effect.
row,Compound,Potency
1,Cc1ncc([N+](=O)[O-])n1C,inactive
2,OC1(c2ccc(Cl)cc2)CCNCC1,inactive
3,Nc1nc(=O)n([C@@H]2O[C@H](CO)[C@@H](O)[C@@H]2F)cc1I,inactive
4,CCCCCCCCCCCCCC[N+](C)(C)C,11900 nM (active)
5,O=C(COCCOCCOCC(=O)Nc1c(I)cc(I)c(C(=O)O)c1I)Nc1c(I)cc(I)c(C(=O)O)c1I,inactive
6,CC1CCCCN1CCCOC(=O)c1ccc(OC2CCCCC2)cc1 (configuration not stated),inactive
7,CC[C@@]1(O)C(=O)OCc2c1cc1n(c2=O)Cc2c-1nc1ccccc1c2/C=N/OC(C)(C)C,26.6 nM (active)
8,CCN(CC)CCOc1ccc(/C(=C(\Cl)c2ccccc2)c2ccccc2)cc1,18800 nM (active)
9,CC[N+]1(CC)CCC(=C(c2ccccc2)c2ccccc2)C1C (configuration not stated),inactive
10,NS(=O)(=O)c1cc(C(=O)NN2C[C@H]3[C@H]4CCC(C4)[C@H]3C2)ccc1Cl,inactive
11,Cc1ccc(CCn2c3c(c4cc(Cl)ccc42)CN(C)CC3)cn1,inactive
12,Nc1nnnn1-c1ccccc1,inactive
13,C/C(=C1\CCOC(=O)S1)N(C=O)Cc1cnc(C)nc1N,inactive
14,COc1cc(C(=O)OC(COCCC(C)C)CN2CCOCC2)cc(OC)c1OC (configuration not stated),inactive
15,Cc1oc(=O)oc1COC(=O)[C@@H]1N2C(=O)[C@@H](NC(=O)[C@H](N)c3ccccc3)[C@H]2SC1(C)C,inactive
16,O=C(O)Cn1cnnn1,inactive

row,Compound,Potency
1,O=C(O)c1ccc(OCCN2CCCCC2)cc1,inactive
2,CC(C)CCCC(C)NCCC(C)C (configuration not stated),inactive
3,CC(=O)OCC[N+](C)(C)C,inactive
4,Nc1ccc2c(c1)CN1C(=O)c3ccccc3C1=N2,inactive
5,O=C1Cc2cc(Cl)ccc2N1,inactive
6,CCCCCCCCCCCCCCCCCCN(C)C,inactive
7,CCCCOC(=O)CCCCCCCCC(=O)OCCCC,inactive
8,O=C(O)C(=O)Nc1cccc(-c2nn[nH]n2)c1,inactive
9,CN1[C@@H]2CC[C@H]1CC(NC(=O)n1c(=O)[nH]c3ccccc31)C2 (some centres not stated),inactive
10,O=C(OCCN1CCOCC1)c1cccnc1Nc1cccc(C(F)(F)F)c1,inactive
11,C/C(=N\O)[C@@H](C)NCC(C)(C)CN[C@H](C)/C(C)=N/O,inactive
12,O=C1CCCc2c(O)cccc21,inactive
13,Cc1nc(N)nc(N)c1-c1ccc(Cl)c(Cl)c1,299 nM (active)
14,NC(=O)NS(=O)(=O)c1ccc(Cl)cc1,inactive
15,CCC1=C[C@@H]2CN(C1)Cc1c([nH]c3ccccc13)[C@@](C(=O)OC)(c1cc3c(cc1OC)N(C)[C@H]1[C@@](O)(C(=O)OC)[C@H](OC(C)=O)[C@]4(CC)C=CCN5CC[C@]31[C@@H]54)C2,8.4 nM (active)
16,CCCC(=O)O[C@]1(C(=O)CC)CC[C@H]2[C@@H]3CCC4=CC(=O)CC[C@]4(C)[C@H]3[C@@H](O)C[C@@]21C,inactive
